Assay results: PubChem BioAssay (NCI)
About 83,000 compounds went through this panel and 20% of them were active in at least one assay; those are over-represented in the sample as a whole.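 Compound tested at a single concentration for 48 hours in 96-well plates; a percent growth value below 10 was scored as active.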 The source made the active and inactive calls.

System: MOLT-4 leukemia
Experiment: NCI-60 one-dose screen, 48 h (100 = growth as untreated, 0 = no growth, -100 = all killed)
Details: 10 µM unless noted

Compound	growth
CC1(C)OC2COC3(C(=O)O)OC(C)(C)OC3C2O1 (centres undefined)	104% (inactive)
Cc1ccc(Cn2c(-c3cccs3)nc3ccccc32)cc1	93.2% (inactive)
COc1cc2c(cc1OC)C1(C)N(CC2)C(=O)OC1(C)C (centres undefined)	-75.3% (active)
Cc1cc(-c2ccccc2)c(C)n1Cc1ccc(Cl)cc1	17.1% (inactive)
CCN(Cc1ccccc1)c1ccc(SC#N)cc1	59.5% (inactive)
O=C1Nc2ccc(Br)cc2C1=N/C=c1\[nH]c(=O)/c(=C/c2ccc(Cl)cc2)s1	90.9% (inactive)
COc1ccc(-c2nc(-c3ccccc3)c(-c3ccccc3)n2C2CC2)cc1OC1CCCCC1	32.7% (inactive)
CC(=O)Nc1ccc(S(=O)(=O)N2C(=O)CCC2C(=O)Nc2ccccc2)cc1 (centres undefined)	28.8% (inactive)
COc1cc(CNC(=O)CCSc2nc3ccccc3c(=O)n2Cc2cc(OC)c(OC)c(OC)c2)cc(OC)c1OC	18.8% (inactive)
O=C(CN1CCN(c2cc3c(cc2F)c(=O)c(C(=O)O)cn3C2CC2)CC1)Nc1ccc(C(=O)/C=C/c2ccccc2)cc1	19% (inactive)
CC(C)N(Cc1ccc(CN(C(=O)CCl)C(C)C)cc1)C(=O)CCl	8.54% (active)
COc1ccc(/C=C/c2cc(N3CCOCC3)c3cc(F)c(F)cc3n2)cc1OC	9.14% (active)
COc1cccc(-n2cc(-c3nc(Cl)c4ccccc4n3)nn2)c1	104% (inactive)
CCNC(=O)C1CCCN1C(=O)C(CCCN=C(N)N)NC(=O)C(CC(C)C)NC(=O)C(CC(C)C)NC(=O)C(Cc1ccc(O)cc1)NC(=O)C(CO)NC(=O)C(Cc1c[nH]c2ccccc12)NC(=O)C(Cc1cnc[nH]1)NC(=O)C1CCC(=O)N1 (centres undefined)	86.5% (inactive)
